Data published in PubChem BioAssay AID618 (Sanford-Burnham Center for Chemical Genomics, 2007).
Out of some 87,000 compounds screened, about 540 (0.62%) were called active. No rule for the calls is given here. Shown is part of a subset that was picked to be rich in actives. A call without a number means that no potency is given here. Potency and affinity values are given separately.

Assay: MT1-MMP gene expression reporter suppression – cell-based, luciferase reporter, luminescence (AID 618);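 also: actives suppress MT1-MMP promoter-driven transcription so potencies describe inhibitors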
Details: MT1-MMP promoter luciferase reporter cells
With O=C(COc1ccc2ccccc2c1)NC1CC1 the outcome was “inactive”.
With COc1cccc(C=Nc2cc(C)on2)c1O the outcome was “inactive”.
For CCn1cc(C(=O)N2CCCC2)c(=O)c2cc(S(=O)(=O)N(C)C)ccc21, the outcome was “inactive”.
For CC1=CC(C)(C)Nc2ccc(OC(=O)c3ccco3)cc21, the outcome was “active”.
With CCOC(=O)c1[nH]c(C)c(C(=O)Nc2ccc(C)c(Cl)c2)c1C the outcome was “inactive”.
For O=C(CCN1CCN(c2ccccc2)CC1)Nc1ccc(Cl)cc1, the outcome was “inactive”.
In the case of CCN1C(=O)C(CC(=O)N2CCN(C(c3ccccc3)c3ccccc3)CC2)N(CC)C1=O (centres undefined), the outcome is reported as “inactive”.
In the case of CCc1nnc(NC(=O)c2c(OC)cccc2OC)s1, the outcome is reported as “inactive”.
With O=C(NCCN1CCN(Cc2ccccc2Cl)CC1)Nc1ccccc1 the outcome was “inactive”.
For CCc1nnc(NC(=O)C2COc3ccccc3O2)s1 (centres undefined), the outcome was “inactive”.
With CCCS(=O)(=O)C(=C(Nc1ccc(OC)cc1)Nc1ccc(OC)cc1)S(=O)(=O)CCC the outcome was “inactive”.
With CCCCCCCNC1=CC(=O)CC(c2ccco2)C1 (centres undefined) the outcome was “inactive”.
For CCC1=Nc2cc(C(=O)NCCCOC)ccc2Sc2ccccc21, the outcome was “active”.
With CCCCS(=O)(=O)Nc1ccc(C(=O)NCC2CCCO2)cc1 (centres undefined) the outcome was “inactive”.
For COc1ccc(OC)c(Nc2cc(C)nc3ccccc23)c1, the outcome was “inactive”.
In the case of Cc1c(C(=O)OCC(C)C)[nH]c2c1C(=O)CC(c1ccco1)C2 (centres undefined), the outcome is reported as “active”.
In the case of CCOC(=O)Cc1csc(SCC(=O)Nc2sc3c(c2C(N)=O)CCC3)n1, the outcome is reported as “inactive”.
In the case of COc1ccc(NC(=O)CN(C2CCCCC2)S(C)(=O)=O)cc1OC, the outcome is reported as “inactive”.
For Cc1ccc(C2CC(c3ccco3)n3nc(N)nc3N2)cc1 (centres undefined), the outcome was “inactive”.
In the case of CC(=O)c1ccc(N=Cc2c(O)n(-c3cc(Cl)ccc3N3CCOCC3)c(=O)c3ccccc23)cc1, the outcome is reported as “inactive”.
In the case of Cc1cc(NC(=O)c2ccc3c(c2)OCCO3)no1, the outcome is reported as “active”.
In the case of COc1cccc(C(=O)Nc2ccc(NC(C)=O)cn2)c1, the outcome is reported as “inactive”.
With COc1ccc(CNc2nc3ccccc3n2CCN2CCOCC2)cc1 the outcome was “inactive”.
With COc1cccc2c1C(=O)c1c(O)c3c(c(O)c1C2=O)C[C@@](O)(C(C)=O)C[C@@H]3O[C@H]1C[C@H](N)[C@H](O)[C@H](C)O1 the outcome was “active”.
In the case of COc1ccccc1C(=O)N1CCN(c2cccc(Cl)c2)CC1, the outcome is reported as “inactive”.
For COc1ccc2c(CSc3nc4nc(C)cc(C)n4n3)cc(=O)oc2c1, the outcome was “inactive”.
For CC1=CC(=C2C(=O)c3ccccc3C2=O)C=C(C)O1, the outcome was “inactive”.
For CCCCCCn1c(N2CCN(c3ccccc3)CC2)nc2c1c(=O)n(C)c(=O)n2C, the outcome was “inactive”.
In the case of COc1ccc(CCNS(=O)(=O)c2ccc(N3CCCC3=O)cc2)cc1, the outcome is reported as “inactive”.
In the case of Cc1cccc(-n2ncc3c(N4CCN(c5nc(C)cc(C)n5)CC4)ncnc32)c1, the outcome is reported as “inactive”.
For Cc1c(NC(=O)c2cc(C(C)C)on2)c(=O)n(-c2ccccc2)n1C, the outcome was “inactive”.
In the case of N#CC1=C(N)SC(N)=C(C#N)C1c1ccnc2ccccc12, the outcome is reported as “inactive”.
For CCCc1ccc(-c2cc(N)n[nH]2)cc1, the outcome was “inactive”.
With O=C(Nc1ccccc1C(=O)N1CCN(c2ccccc2)CC1)c1ccco1 the outcome was “inactive”.
For c1ccc(-c2noc(-c3cccc4ccccc34)n2)nc1, the outcome was “active”.
In the case of Cc1c(C(=O)c2ccc(Cl)cc2Cl)cnc2cc3c(cc12)OCO3, the outcome is reported as “inactive”.
In the case of O=C(CN1CCN(c2ccccc2)CC1)Nc1c(C(=O)C2CC2)oc2ccccc12, the outcome is reported as “inactive”.
In the case of CCOc1ccccc1C1CC(=O)Nc2cc3c(cc21)OCO3 (centres undefined), the outcome is reported as “active”.
In the case of CCOC(=O)c1c(C)sc2c1N(C(=O)CN(CC)CC)c1cc(Cl)ccc1S2, the outcome is reported as “inactive”.
For CC(C)(C)c1ccc(C(=O)C=[N+]=[N-])cc1, the outcome was “inactive”.
With COc1ccc(-n2c(Cc3cccn3C)nnc2SCC(=O)Nc2cccc(F)c2)cc1 the outcome was “inactive”.
For C=CCOC(=O)C1=C(C)NC(=O)NC1c1cn(-c2ccccc2)nc1-c1cccs1 (centres undefined), the outcome was “inactive”.
For CCOC(=O)N1CCC(NC(=O)C2CCN(S(=O)(=O)N3CCC(C)CC3)CC2)CC1, the outcome was “inactive”.
In the case of C=C(C)c1cccc(C(C)(C)NC(=O)N2CCN(CC(N)=O)CC2)c1, the outcome is reported as “inactive”.
For Cc1ccc2nc(NC(=O)c3ccc(Cl)s3)sc2c1, the outcome was “inactive”.
In the case of Cc1ccc2nc(-c3ccccc3)cn2c1, the outcome is reported as “active”.
With Cc1nc(SCC(=O)NC2CCCC2)[nH]c(=O)c1Cc1ccccc1 the outcome was “inactive”.
In the case of Cc1nnc2ccc(N3CCN(C(=O)c4ccccc4)CC3)nn12, the outcome is reported as “inactive”.
With O=C(C1CCCN(Cc2ccccc2)C1)N1CCc2ccccc2C1 (centres undefined) the outcome was “inactive”.
In the case of CCOc1ccccc1CNC(=O)C1CCCN(c2nc3ccccc3o2)C1 (centres undefined), the outcome is reported as “inactive”.
In the case of Cc1ccc2cc(CCNC(=O)C(C)C)c(=O)[nH]c2c1, the outcome is reported as “inactive”.
For CCC(=O)c1ccc(OCCSc2ncccn2)cc1, the outcome was “inactive”.
For Cc1cc(NC(=O)c2cc(Cl)ccc2Cl)no1, the outcome was “inactive”.
In the case of CC(C)CNC(=O)CSc1ccc(Cl)cc1, the outcome is reported as “inactive”.
For COCCCNC(=O)c1ccc2c(c1)OCO2, the outcome was “inactive”.
For OCCNc1nc(Nc2ccccc2)nc2ccccc12, the outcome was “inactive”.
For COCCOC(=O)c1[nH]c2c(c1C)C(=O)CC(c1ccc(F)cc1)C2 (centres undefined), the outcome was “inactive”.
With C=CCN1C(=NC(=O)CCCC(=O)O)SC2CS(=O)(=O)CC21 (centres undefined) the outcome was “inactive”.
For COc1ccc(-c2cc(C(F)(F)F)n3nc(C(=O)N4CCCCC4)cc3n2)cc1OC, the outcome was “inactive”.
